# Test results: PubChem BioAssay (NCATS)
# Active and inactive are the calls of the source. No rule for the calls is given here.
# Assay: qHTS assay for small molecule activators of the human pregnane X receptor (PXR) signaling pathway (AID 720659)
# Settings: DPX-2 HepG2 CYP3A4-luciferase, 24 h; series mostly up to 92.3 µM
row,Structure (SMILES),outcome
1,CC(C)C(C)(C)C(C)(C)C(C)(C)S,inactive
2,CCCC(=O)c1cc(O)c(O)cc1O,inactive
3,CCCCCCCCCCCCCCCC[n+]1ccccc1,inactive
